Rows were chosen to be rich in hits. Some 9.2% of all compounds tested hit in one or more screens of this group.
FLuc counter = inhibits or activates purified firefly luciferase, miR-21 counter-screen. P08659. purified FLuc, Km substrates, luminescence inhibition. Potency, µM (titrated, usually from 57.5 µM), for inactives: at the top dose activity change, negative = inhibition, most hits filed as inhibitors. actives 6.9% (n = 360,000);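 also: plate controls were vehicle for no effect and reference inhibitor for full effect; nearly all actives have a fitted effect of over 55% in size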
Target sequence (P08659 whole entry, looked up): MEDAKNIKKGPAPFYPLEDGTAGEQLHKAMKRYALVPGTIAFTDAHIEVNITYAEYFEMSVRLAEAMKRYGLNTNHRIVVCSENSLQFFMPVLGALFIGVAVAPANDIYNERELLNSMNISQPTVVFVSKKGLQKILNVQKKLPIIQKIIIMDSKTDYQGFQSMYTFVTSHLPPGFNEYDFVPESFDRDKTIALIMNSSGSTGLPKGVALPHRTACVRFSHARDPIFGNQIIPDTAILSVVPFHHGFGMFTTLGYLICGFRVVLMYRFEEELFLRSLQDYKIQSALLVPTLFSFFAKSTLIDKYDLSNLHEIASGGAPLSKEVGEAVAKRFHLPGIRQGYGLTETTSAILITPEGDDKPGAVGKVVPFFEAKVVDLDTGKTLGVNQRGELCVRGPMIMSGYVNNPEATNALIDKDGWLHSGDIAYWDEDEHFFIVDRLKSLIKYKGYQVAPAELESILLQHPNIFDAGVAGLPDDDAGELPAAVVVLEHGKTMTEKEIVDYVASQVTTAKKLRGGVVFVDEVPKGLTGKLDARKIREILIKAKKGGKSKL
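Biochemical qHTS of compounds, final roughly 60 µM downward over six points, against 10 nM purified firefly luciferase using Km concentrations of substrates (10 uM D-luciferin, 10 uM ATP) in Tris acetate pH 7.5 buffer; luminescence output.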
SMN2 splice enh = increases expression of the SMN2 splice variant; HEK293 SMN2-luciferase splicing reporter, luminescence, 30-36 h; Potency, µM (doses to about 46.1 µM), for the others: top-dose activity change, positive = activation, usual class: activators; actives 2.8% (n = 210,000); AID 1458; also: % of control where 0% means no effect; nearly all actives have a fitted effect of over 55% in size
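qHTS luciferase splicing reporter: luminescence rises when SMN2 exon 7 is included in transfected HEK293 cells. Compound exposure lasted 30-36 h at 37C, with 4.5 mM final sodium butyrate as control, followed by a ONE-Glo read.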
Rab9 promoter act = activators of Rab9 promoter. Potency, µM (titrated, usually from 9.22 µM), for the others: top-dose activation, negative = inhibition, actives largely listed as activators. actives 2.8% (n = 320,000). AID 485297. Huh7 Rab9 promoter-luciferase reporter, luminescence, 24 h; also: % of control where 0% means no effect; nearly all actives have a fitted effect of over 60% in size
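Luciferase signal after 10 min detection reagent at ambient indicates Rab9 promoter upregulation; stably transfected Huh7 cells were treated 24 h with compound in DMSO at 37 °C, 5% CO2.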
ELG1 DNA repair = ELG1-dependent DNA repair inhibition | Potency, µM (series often up to 46.1 µM), inactives show at the top dose activity change, negative = inhibition, actives largely listed as inhibitors | actives 2.3% (n = 330,000) | HEK293T ELG1-luciferase reporter, luminescence, 16 h; DNA damage induced by 5-fluorouridine; also: % is scaled to controls: 0 for no effect and ±100 for the full control effect; nearly all actives have a fitted effect of over 55% in size
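Cells (2,000 per well) received 5-fluorouridine plus test compound or DMSO and were incubated 16 hr at 37 °C, 5% CO2. Luciferase activity was read by luminescence 30 min after ONE-Glo addition; signal suppression marked inhibition of damage-induced ELG1 function.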
NPC1 prom act = activators of NPC1 promoter; Huh7 NPC1 promoter luciferase reporter, 24 h; Potency, µM (doses to about 9.22 µM), without a hit: at the highest dose activation, hits mostly activators; actives 2.4% (n = 320,000); also: % of control where 0% means no effect; nearly all actives have a fitted effect of over 60% in size
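In 1536-well qHTS, Huh7 cells harboring an NPC1 promoter–luciferase construct received compound for 24 h; activation was quantified by luminescence following luciferase reagent addition.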
ELG1 genotox = induces genotoxicity in HEK293T cells with luciferase-tagged ELG1 | HEK293T ELG1-luciferase reporter, luminescence, 16 h | Potency, µM (series often up to 46 µM), without a hit: at the highest dose activity change, positive = activation, actives largely listed as activators | actives 1.3% (n = 330,000) | AID 504466; also: % of control where 0% means no effect; nearly all actives have a fitted effect of over 60% in size
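16 hr compound incubation (37 °C, 5% CO2) of HEK293T cells carrying luciferase-tagged ELG1; luciferase then measured by ONE-Glo luminescence after 30 min at RT.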
The depositor's hits bear a star; ? = inconclusive; · = not tested or not shown. Calls follow the shape of the dose curve; as a rule, active = well fitted curve in the direction sought with a large enough effect; inconclusive = small, poorly fitted or top-dose-only effect, or another doubt; inactive = no such curve, though single readings can be large; an effect the other way counts as inactive or inconclusive. Potency is read from the fitted curve at half-maximal effect.

SMILES | FLuc counter | SMN2 splice enh | Rab9 promoter act | ELG1 DNA repair | NPC1 prom act | ELG1 genotox
CCn1c(C)nc2cc(C(=O)N/N=C/c3ccc(OC)cc3)ccc21 | ? | -6% | -4% | -9% | -1% | 3%
O=C(NC1CCCCCC1)c1ccc(CN2CCOCC2)cc1 | 17µM* | ? | 3.5µM* | ? | 3.2µM* | ?
CN(C)c1ccc(/C=N/n2ncc3ccccc32)cc1 | 11µM* | 8.9µM* | ? | ? | 24% | ?
COc1cc2c(c(OC)c1)C(c1cccc(F)c1F)CC(=O)N2 (stereo not given) | -3% | 1% | · | · | · | ·
COc1cc(/C=C2\CCC(C3CCCC3)C2=O)cc(OC)c1OC (stereo not given) | ? | · | 14% | ? | 3% | 3%
Cc1cccc(-n2c(CCN3C(=O)c4ccccc4C3=O)nc3ccccc3c2=O)n1 | -1% | 2% | -2% | -3% | 6% | -4%
Fc1cccc(Nc2ncnc3c2cnn3-c2ccccc2)c1 | 17µM* | · | ? | ? | ? | ?
Cc1ccc(C(=O)CSc2nnc3c4ccccc4nc(C(C)(C)C)n23)cc1 | 2% | -16% | -17% | 16µM* | -25% | -3%
Cc1ccc(O)c(NC(=O)c2ccc3c(c2)C(=O)N(Cc2cccnc2)C3=O)c1 | 1.9µM* | · | -1% | -1% | 1% | 8%
CN(C)Cc1ccccc1-c1nccc(NC2CC2)n1 | · | 3% | · | · | · | ·
O=C(NCc1cccnc1)/C(=C/c1ccc(-c2cccc(Cl)c2)o1)S(=O)(=O)c1ccccc1 | 2% | -99% | -27% | ? | -29% | -22%
NC(=O)c1ccccc1NC(=O)c1ccc2ccccc2c1 | 0.54µM* | · | 0.56µM* | ? | 0.89µM* | 2.3µM*
c1ccc(CCNc2nc(-c3ccncc3)nc3ccccc23)cc1 | -1% | · | -19% | 15µM* | -23% | -16%
CCOC(=O)Cc1nc2ccccc2[nH]1 | 0% | -2% | 1% | -10% | -2% | -3%
O=C(/C=C/Nc1ccc(Oc2ccccc2Cl)cc1)c1ccco1 | 3.4µM* | 16µM* | 2.2µM* | ? | 3.5µM* | ?
CC(=O)NC(C)c1ccc(C(=O)CSc2nnc(C3CC3)n2C2CC2)cc1 (stereo not given) | · | · | 2% | 11% | 0% | 4%
O=C(O)c1ccc(N/N=C/C=C/c2ccccc2[N+](=O)[O-])cc1 | 3.4µM* | 8.9µM* | 1.4µM* | ? | 1.4µM* | ?
CC(C)(C)c1ccc(Cn2c(=O)cnc3ccccc32)cc1 | 15µM* | · | -1% | -11% | -1% | ?
Cc1c(C(=O)NC2CCCCC2C)oc2ccccc12 (stereo not given) | 13µM* | · | 5% | ? | -1% | -17%
COc1ccc(-c2nn(-c3ccccc3)cc2C(=O)Nc2ccc(C(=O)O)cc2)cc1 | 11µM* | · | -2% | -9% | 4% | -1%
CNC(=O)c1c(NC(=O)C2=COCCO2)sc2c1CCC(C)C2 (stereo not given) | 2.7µM* | · | 20% | ? | -1% | 14%
O=C(CSc1ccc(-c2ccccn2)nn1)Nc1cccc(F)c1 | 13µM* | · | 14% | 30% | 7% | ?
O=C(CCCOc1ccccc1)N1CCN(c2ccccn2)CC1 | 6.7µM* | 14µM* | 0.89µM* | ? | 1.3µM* | 2.1µM*
COc1ccccc1NC(=O)Cn1c(=O)n(-c2cccc(C(C)=O)c2)c(=O)c2c3c(sc21)CN(C(C)=O)CC3 | 7% | 1% | · | · | · | ·
O=C(NCCc1ccccc1)c1ccc2c(c1)OCO2 | 0.54µM* | · | ? | ? | ? | ?
SMILES | FLuc counter | SMN2 splice enh | Rab9 promoter act | ELG1 DNA repair | NPC1 prom act | ELG1 genotox
COC(=O)c1ccc(COc2cc(C)ccc2C)o1 | 11µM* | · | 13% | 0% | 29% | ?
CCn1cnc2cc(NCc3ccccc3Cl)ccc21 | 17µM* | · | ? | ? | ? | ?
COc1ccc(-c2cc(C(=O)c3c(N)n(C)c(=O)n(C)c3=O)c3ccccc3n2)cc1OC | 9.5µM* | · | 24% | ? | 9% | ?
O=C(NC1CC(=O)N(c2ccc(Cl)cc2)C1)c1ccc(S(=O)(=O)N2CCCC2)cc1 (stereo not given) | 9% | · | · | · | · | ·
Cc1sc2ncnc(N3CCN(c4ncccn4)CC3)c2c1C | 0% | -26% | 0% | -10% | -4% | -13%
Cc1ccc(CN2CCc3nc(N4CCN(C)CC4)ncc3C2)s1 | 0% | · | · | · | · | ·
CCOc1ccc(S(=O)(=O)NCCC(=O)Nc2ccncc2)cc1 | 1% | · | 4% | -4% | 10% | -4%
O=C(CCCN1C(=O)/C(=C/c2ccccc2Cl)SC1=S)NCCCN1CCOCC1 | 17µM* | · | -11% | -18% | -13% | -18%
O=C(Nc1ccc(F)cc1)N1CCN(C(=O)C2CCCO2)CC1 (stereo not given) | -13% | · | -6% | 2% | 7% | 8%
COc1ccc(NC(=O)CN(c2ccccc2)S(=O)(=O)N(C)C)cc1OC | 2% | 1µM* | -1% | 0% | 2% | -7%
CC1=C(C(=O)OCc2ccc3c(c2)OCO3)C(c2ccc(O)c([N+](=O)[O-])c2)NC(=O)N1 (stereo not given) | -9% | 6% | 12% | 9.2µM* | 9% | -16%
Fc1cccc(Cl)c1CN1CCN(c2nc3ccccc3s2)CC1 | 5.4µM* | · | 2.5µM* | ? | 2.5µM* | 15µM*
NC(=O)c1sc2nc(-c3ccccc3)ccc2c1N | 2.1µM* | · | 3.2µM* | ? | 1.8µM* | ?
O=C(COc1ccc2c3c(c(=O)oc2c1)CCC3)NC(Cc1ccc(Cl)cc1)C(=O)O (stereo not given) | -4% | · | -10% | 0% | 1% | -4%
O=C(c1ccccc1)c1ccc(Cn2cc(-c3ccccc3)nn2)cc1 | 13µM* | · | -16% | ? | -11% | ?
Cc1cccc(NC(=O)c2oc3ccccc3c2NC(=O)Cc2coc3cc(C)cc(C)c23)c1 | 1% | 9% | · | · | · | ·
Cc1ccc(NC2=C(Cl)C(=O)c3ccccc3C2=O)cc1 | -23% | · | -33% | ? | -34% | ?
COc1ccc(S(=O)(=O)NC2CCCC2)cc1C(N)=O | 8% | · | 1% | -5% | -4% | 2%
COc1ccccc1OCCNC(=O)c1ccc2c(c1)CCC2 | 15µM* | · | ? | ? | ? | 13µM*
COC(=O)N1CCC[C@@]2(CCN(c3ncccn3)C2)C1 | · | -2% | · | · | · | ·
CC(=O)Nc1ccc(N/C=C/C(=O)c2ccco2)cc1 | 11µM* | 28µM* | 1.6µM* | ? | 3.2µM* | 4.6µM*
CC(OC(=O)c1ccc(NS(=O)(=O)c2ccc3[nH]c(=O)[nH]c3c2)cc1)C(=O)Nc1ccc(Cl)cc1 (stereo not given) | -4% | -5% | -5% | ? | -2% | -5%
COc1cc(-c2noc(C)c2C#CC2(N)CCCCC2)cc(OC)c1OC | 1% | · | 4% | ? | 1% | 5%

Screens as filed in PubChem.
